# Test results reported in PubChem BioAssay (NCATS).
# Records with an inconclusive call do not appear. Calls of active or inactive are those of the source. Calls follow the shape of the dose curve; as a rule, active = well fitted curve in the direction sought with a large enough effect; inconclusive = small, poorly fitted or top-dose-only effect, or another doubt; inactive = no such curve, though single readings can be large; an effect the other way counts as inactive or inconclusive.
# Legend:
# [1] = Quantitative High-Throughput drug screen in 47 multiple myeloma cell lines against the NCATS MIPE library collection: Karpas417_ECACC cell viability assay (AID 1918961); conditions: Karpas417 myeloma viability, CellTiter-Glo ATP luminescence, 48 h; viability (% of DMSO): at 45.8 µM (top of the series)
# Procedure, shortened: (§1)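 Approved and investigational drugs from MIPE 4.0 were added by pin tool to 500 cells per well. After 48 hours at 37C, ATP-based CellTiter-Glo luminescence indicated remaining viability.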
# [2] = Quantitative High-Throughput drug screen in 47 multiple myeloma cell lines against the NCATS MIPE library collection: KHM11_PLB cell viability assay (AID 1918962); also: nearly all actives have a fitted effect of over 35% in size
# Procedure, shortened: (§2)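 Viability readout: CellTiter-Glo luminescence following 5 min room-temperature incubation with reagent. Prior exposure: 48 h, 37C, humidified 5% CO2, 500 cells per well.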
# [3] = Quantitative High-Throughput drug screen in 47 multiple myeloma cell lines against the NCATS MIPE library collection: JIM3_ECACC cell viability assay (AID 1918963; also: nearly all actives have a fitted effect of over 35% in size)
# Procedure, shortened: as §2
# [4] = Quantitative High-Throughput drug screen in 47 multiple myeloma cell lines against the NCATS MIPE library collection: INA6_PLB cell viability assay (AID 1918965; also: nearly all actives have a fitted effect of over 55% in size)
# Procedure, shortened: as §1
# [5] = Quantitative High-Throughput drug screen in 47 multiple myeloma cell lines against the NCATS MIPE library collection: JJN3_DSMZ cell viability assay (AID 1918966; also: nearly all actives have a fitted effect of over 50% in size)
# Procedure, shortened: (§3)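 qHTS of the MIPE 4.0 collection: 500 myeloma cells/well, 48 h drug exposure at 37C in 5% CO2, then CellTiter-Glo for 5 min at room temperature before luminescence reading.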
# [6] = Quantitative High-Throughput drug screen in 47 multiple myeloma cell lines against the NCATS MIPE library collection: H1112_PLB cell viability assay (AID 1918967; also: nearly all actives have a fitted effect of over 30% in size)
# Procedure, shortened: as §3
# [7] = Quantitative High-Throughput drug screen in 47 multiple myeloma cell lines against the NCATS MIPE library collection: Karpas25_ECACC cell viability assay (AID 1918968; also: nearly all actives have a fitted effect of over 35% in size)
# Procedure, shortened: as §3
# [8] = Quantitative High-Throughput drug screen in 47 multiple myeloma cell lines against the NCATS MIPE library collection: KMS27_JCRB cell viability assay (AID 1918970); also: nearly all actives have a fitted effect of over 30% in size
# Procedure, shortened: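 Viability inhibition screen, 48 h compound exposure, luminescent ATP read-out.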
# [9] = Quantitative High-Throughput drug screen in 47 multiple myeloma cell lines against the NCATS MIPE library collection: KMS12BM_JCRB cell viability assay (AID 1918971); also: nearly all actives have a fitted effect of over 35% in size
# Procedure, shortened: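 Steps: seed 500 cells per well; pin-transfer MIPE 4.0 library; incubate 48 h at 37C, 5% CO2, humidified; add CellTiter-Glo, 5 min room temperature; read luminescence.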
# [10] = Quantitative High-Throughput drug screen in 47 multiple myeloma cell lines against the NCATS MIPE library collection: JIM1_ECACC cell viability assay (AID 1918964)
# Procedure, shortened: as §3
# Potency is read from the fitted curve at half-maximal effect.
SMILES,Potency [1],Potency [2],Potency [3],Potency [4],Potency [5],Potency [6],Potency [7],Potency [8],Potency [9],Potency [10]
c1nc2nc(Nc3ccc(N4CCOCC4)cc3)nc(NC3CCCCC3)c2[nH]1,743 nM (active),14800 nM (active),3720 nM (active),2960 nM (active),18700 nM (active),5900 nM (active),5260 nM (active),5900 nM (active),20900 nM (active),–
COC(=O)c1ccc2c(C(=Nc3ccc(N(C)C(=O)CN4CCN(C)CC4)cc3)c3ccccc3)c(O)[nH]c2c1,187 nM (active),26400 nM (active),6620 nM (active),8330 nM (active),2350 nM (active),–,11800 nM (active),–,–,46.9 nM (active)
COc1ccc(OC)c(-c2nnc3ccc(-c4ccc(OC)c(O[C@@H]5CCOC5)c4)nn23)c1,10500 nM (active),7430 nM (active),8330 nM (active),5900 nM (active),16600 nM (active),13200 nM (active),6620 nM (active),–,10500 nM (active),8330 nM (active)
Cc1cc(Nc2nc(N[C@@H](C)c3ccc(F)cc3)c(C#N)cc2F)n[nH]1,209 nM (active),8330 nM (active),3720 nM (active),372 nM (active),–,16600 nM (active),1480 nM (active),935 nM (active),–,296 nM (active)
Nc1nc(NCCNc2ncc(-n3ccnc3)c(-c3ccc(Cl)cc3Cl)n2)ccc1[N+](=O)[O-],inactive,5260 nM (active),5260 nM (active),1180 nM (active),6620 nM (active),–,–,–,–,–
CC(=O)c1c(C)c2cnc(Nc3ccc(N4CCNCC4)cn3)nc2n(C2CCCC2)c1=O,16600 nM (active),23500 nM (active),18700 nM (active),18700 nM (active),23500 nM (active),23500 nM (active),11800 nM (active),26400 nM (active),833 nM (active),5900 nM (active)
CN(C)Cc1c(C(=O)NCCOc2ccc(C(=O)NO)cc2)oc2ccccc12,372 nM (active),1870 nM (active),2960 nM (active),187 nM (active),833 nM (active),1870 nM (active),662 nM (active),264 nM (active),469 nM (active),418 nM (active)
Cc1ccc(C(=O)Nc2ccc(CN3CCN(C)CC3)c(C(F)(F)F)c2)cc1C#Cc1cnc2cccnn12,469 nM (active),662 nM (active),1870 nM (active),332 nM (active),2640 nM (active),2090 nM (active),935 nM (active),2640 nM (active),2960 nM (active),–
CNC(=O)c1ccc(N2C(=S)N(c3cnc(C#N)c(C(F)(F)F)c3)C(=O)C23CCC3)cc1F,1050 nM (active),2090 nM (active),2960 nM (active),2090 nM (active),3320 nM (active),833 nM (active),743 nM (active),4690 nM (active),–,1870 nM (active)
CC(=O)Nc1nc(C)c(-c2ccc(Cl)c(S(=O)(=O)NCCO)c2)s1,132 nM (active),935 nM (active),4690 nM (active),1050 nM (active),18700 nM (active),1480 nM (active),1180 nM (active),1320 nM (active),18700 nM (active),–
CC(C)C[C@H](NC(=O)CNC(=O)c1cc(Cl)ccc1Cl)B(O)O,41.8 nM (active),46.9 nM (active),105 nM (active),37.2 nM (active),105 nM (active),105 nM (active),–,118 nM (active),–,105 nM (active)
CC(=O)SC[C@@H](C)C(=O)N1CCC[C@H]1C(=O)N[C@@H](Cc1ccccc1)C(=O)O,inactive,inactive,inactive,inactive,–,–,inactive,–,inactive,inactive
NC(=O)c1c(OCc2c(F)cc(Br)cc2F)nsc1NC(=O)NCCCCN1CCCC1,inactive,9350 nM (active),26400 nM (active),18700 nM (active),20900 nM (active),16600 nM (active),8330 nM (active),inactive,–,–
O=C(NCCS(=O)(=O)c1ccc(C(F)(F)F)cn1)c1ccc(Cl)cc1,23.5 nM (active),inactive,inactive,inactive,inactive,inactive,inactive,–,–,–
Nc1ccccc1NC(=O)c1ccc(CNc2nccc(-c3cccnc3)n2)cc1,469 nM (active),2640 nM (active),2640 nM (active),296 nM (active),–,2640 nM (active),833 nM (active),2640 nM (active),1320 nM (active),1320 nM (active)
Cc1ccc(C(=O)Nc2cccc(C(F)(F)F)c2)cc1-c1ccc2nc(NCCN3CCOCC3)ncc2c1,1180 nM (active),743 nM (active),13200 nM (active),3320 nM (active),16600 nM (active),14800 nM (active),–,2960 nM (active),8330 nM (active),1050 nM (active)
COc1cc2c(Oc3ccc(NC(=O)C4(C(=O)Nc5ccc(F)cc5)CC4)cc3F)ccnc2cc1OCCCN1CCOCC1,2350 nM (active),7430 nM (active),11800 nM (active),7430 nM (active),–,16600 nM (active),–,9350 nM (active),–,1660 nM (active)
OCCCNc1cc(-c2ccnc(Nc3cccc(Cl)c3)n2)ccn1,46.9 nM (active),18.7 nM (active),52.6 nM (active),26.4 nM (active),93.5 nM (active),59 nM (active),41.8 nM (active),41.8 nM (active),–,52.6 nM (active)
Nc1ccccc1NC(=O)c1ccc(CNC(=O)OCc2cccnc2)cc1,469 nM (active),4180 nM (active),2960 nM (active),418 nM (active),–,2350 nM (active),–,526 nM (active),1320 nM (active),1480 nM (active)
CCN(CC)CCNC(=O)c1ccc2nc(-c3ccccc3)c(-c3ccc(CN4CCC(n5c(=O)[nH]c6ccccc65)CC4)cc3)nc2c1,1050 nM (active),332 nM (active),935 nM (active),296 nM (active),20900 nM (active),833 nM (active),332 nM (active),418 nM (active),–,833 nM (active)
CC(C)[C@H](C(=O)Nc1ccc(C(=O)NO)cc1)c1ccccc1,469 nM (active),1320 nM (active),1480 nM (active),235 nM (active),662 nM (active),1050 nM (active),418 nM (active),2090 nM (active),526 nM (active),332 nM (active)
O=C(NC1CCNCC1)c1[nH]ncc1NC(=O)c1c(Cl)cccc1Cl,187 nM (active),235 nM (active),526 nM (active),590 nM (active),187 nM (active),1050 nM (active),372 nM (active),–,235 nM (active),264 nM (active)
CC(C)c1nn(-c2c(Cl)cccc2Cl)c2nc(Cc3ccc(OCCO)cc3)[nH]c(=O)c12,inactive,148 nM (active),166 nM (active),83.3 nM (active),83.3 nM (active),235 nM (active),37.2 nM (active),inactive,74.3 nM (active),–
COc1cc2ncn(-c3cc(OCc4ccccc4C(F)(F)F)c(C(N)=O)s3)c2cc1OC,13200 nM (active),18700 nM (active),469 nM (active),1180 nM (active),16600 nM (active),7430 nM (active),13200 nM (active),132 nM (active),833 nM (active),–
CCNC(=O)Nc1ccc2ncc(Nc3ccc(C)cc3)nc2n1,59 nM (active),3720 nM (active),4690 nM (active),–,–,5900 nM (active),5900 nM (active),–,–,935 nM (active)
COCCOc1ccc2c(c1)ncn2-c1ccc2cccc(N3CCC(N)CC3)c2n1,590 nM (active),9350 nM (active),10500 nM (active),46.9 nM (active),–,6620 nM (active),66.2 nM (active),1660 nM (active),9350 nM (active),5900 nM (active)
COc1cc(Nc2ncc(F)c(Nc3ccc4c(n3)N(COP(=O)(O)O)C(=O)C(C)(C)O4)n2)cc(OC)c1OC,1050 nM (active),1480 nM (active),1660 nM (active),833 nM (active),–,1660 nM (active),3320 nM (active),–,–,1180 nM (active)
CN(c1ncccc1CNc1nc(Nc2ccc3c(c2)CC(=O)N3)ncc1C(F)(F)F)S(C)(=O)=O,1870 nM (active),2960 nM (active),5900 nM (active),2640 nM (active),2640 nM (active),5900 nM (active),3320 nM (active),–,–,3320 nM (active)
CC1(C)OC2=C(C(=O)c3ccccc3C2=O)[C@H](NCc2ccccc2)[C@H]1O,1870 nM (active),2640 nM (active),2090 nM (active),2090 nM (active),3720 nM (active),2350 nM (active),–,1180 nM (active),8330 nM (active),2640 nM (active)
Cc1ccc(-c2ncn(-c3ccc(Nc4nccc(-c5cccc(N6CCOCC6)c5)n4)cc3)n2)cn1,29.6 nM (active),118 nM (active),235 nM (active),66.2 nM (active),235 nM (active),105 nM (active),83.3 nM (active),46.9 nM (active),–,66.2 nM (active)
